Only some compounds are listed: those with a hit (about 4.8% of all), similar ones and a draw of the others.
DRD3 antagonist = qHTS of D3 Dopamine Receptor Antagonist: qHTS. D3R cells, DiscoveRx beta-arrestin luminescence, antagonist mode; active compounds read low. 360,000 compounds, 2.5% hits. D(3) dopamine receptor (Homo sapiens), P35462. max response, negative = inhibition, %; in the data active means max response below about -50%; inconclusive means no clear call, values can overlap the other calls; further: on the % scale 0 is the no-effect control and ±100 the full control effect
Target sequence (P35462 whole entry, looked up): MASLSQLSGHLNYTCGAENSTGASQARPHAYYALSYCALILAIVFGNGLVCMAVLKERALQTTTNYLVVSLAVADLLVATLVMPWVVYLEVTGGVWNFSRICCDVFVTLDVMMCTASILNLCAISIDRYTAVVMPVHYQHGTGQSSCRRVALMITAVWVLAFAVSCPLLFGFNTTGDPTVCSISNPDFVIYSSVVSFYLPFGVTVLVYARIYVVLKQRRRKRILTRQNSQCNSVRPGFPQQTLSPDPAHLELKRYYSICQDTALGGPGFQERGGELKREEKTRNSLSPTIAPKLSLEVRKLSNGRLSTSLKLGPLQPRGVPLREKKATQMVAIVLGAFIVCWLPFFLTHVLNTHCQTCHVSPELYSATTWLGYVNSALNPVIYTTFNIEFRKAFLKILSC
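Cells plated overnight at 1500 cells/well, then exposed to library compounds with dopamine controls for 90 minutes at 37 degrees C. DiscoveRx reagent added for 30–60 minutes at room temperature; luminescence read, quantitative HTS format.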
D3 ag = qHTS of D3 Dopamine Receptor Agonist: qHTS; AID 652048, 2013; D3R DiscoveRx beta-arrestin cells, luminescence, 90 min; 410,000 compounds, 0.58% hits; max activation, %; D(3) dopamine receptor (Homo sapiens), P35462; in the data active means max activation above about 30%; further: 0% is about no effect
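Cells at 1500/well, incubated overnight, then treated with pinned compounds (dopamine as control) for 90 min at 37 degrees C. DiscoveRx reagent added for 30 - 60 minutes at room temperature; luminescence read.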
TGFb SMAD3 inh = qHTS for Inhibitors of TGF-b; HepG2 CAGA-GFP TGF-b/SMAD3 reporter, GFP fluorescence, 18 h; TGF-beta stimulated, 500 pg/mL final; 410,000 compounds, 1.2% hits; AID 588855, 2011; Potency, µM (doses to about 46.1 µM), without a hit: at the top dose activity, negative = inhibition, hits mostly inhibitors; further: potency means the concentration at half of the fitted maximal effect; on the % scale 0 is the no-effect control and ±100 the full control effect; nearly all actives have a fitted effect of over 65% in size
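Read-out: total well GFP (ex488/em500-530) summed from mean per-cell fluorescence. Cells: HEPG2 CAGA-GFP, 1% FBS DMEM, 18 h at 37 degrees C with 500 pg/mL final TGF-beta. Unstimulated wells served as the full-inhibition control; stimulated DMSO wells = 0%.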
S2 tox = Viability Counterscreen for Primary qHTS for Inhibitors of ATXN expression; 400,000 compounds, 0.49% hits; S2 cells (HEK-293 line with an ATXN2-luciferase reporter) viability, CellTiter-Fluor protease fluorescence, 24 h; Potency, µM (top dose mostly 56.7 µM), hits mostly cytotoxic; AID 651635, 2014; further: potency means the concentration at half of the fitted maximal effect; nearly all actives have a fitted effect of over 40% in size
HepG2 tox-1 = qHTS for Inhibitors of TGF-b: Cytotox Counterscreen; HepG2 CAGA-GFP viability, ATP luminescence, 18 h; Potency, µM (doses to about 46.1 µM), inactives show at the highest dose activity change, negative = cytotoxicity, actives largely listed as cytotoxic; 410,000 compounds, 0.76% hits; further: potency means the concentration at half of the fitted maximal effect
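CellTiter-Glo luminescence gave cytotoxicity after 18 hours at 37 degrees C. The cells were HepG2 CAGA-GFP in 1% FBS DMEM, stimulated with 500 pg/mL TGF-beta after compound addition. %Activity was normalised to no-cell wells (complete cell-killing) and DMSO (no toxicity), and curves were fitted and classified.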
ATXN2 expr inh = Primary qHTS for Inhibitors of ATXN expression | HEK-293 ATXN2-luciferase reporter, luminescence, 24 h | Potency, µM (top dose mostly 57 µM), for the others: top-dose activity change, negative = inhibition, most hits filed as inhibitors | 360,000 compounds, 0.72% hits; further: potency means the concentration at half of the fitted maximal effect; on the % scale 0 is the no-effect control and ±100 the full control effect; nearly all actives have a fitted effect of over 55% in size
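ATXN2-luciferase reporter cells (luciferase flanked by upstream and downstream ATXN2 gene portions) were treated 24 h at 37 °C with compounds at up to 57 uM. SteadyGlo luminescence gave expression; GF-AFC fluorescence gave viability.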
TGFb CAGA inh = qHTS for Inhibitors of TGF-b: Confirmation of Cherry Picks | shares compounds with TGFb SMAD3 inh | HepG2 CAGA-GFP TGF-b reporter, GFP fluorescence, 18 h; cells stimulated with TGF-beta, 500 pg/mL | Potency, µM (series often up to 46.1 µM), inactives show top-dose activity, negative = inhibition, hits mostly inhibitors | 1,600 compounds, 63% hits; further: potency means the concentration at half of the fitted maximal effect; on the % scale 0 is the no-effect control and ±100 the full control effect; nearly all actives have a fitted effect of over 65% in size
HepG2 tox-2 = qHTS for Inhibitors of TGF-b: Cytotox Counterscreen for Cherry Picks; shares compounds with TGFb SMAD3 inh; HepG2 CAGA-GFP viability, ATP luminescence, 18 h; cells stimulated with TGF-beta, 500 pg/mL; Potency, µM (doses to about 46.1 µM), for inactives: top-dose activity, negative = cytotoxicity, hits mostly inhibitors; 1,600 compounds, 27% hits; AID 720535, 2013; further: potency means the concentration at half of the fitted maximal effect; on the % scale 0 is the no-effect control and ±100 the full control effect; nearly all actives have a fitted effect of over 70% in size
TGFb CCL64 inh = qHTS for Inhibitors of TGF-b: CCL64 Cells Orthogonal Assay for Cherry Picks; CCL64 CAGA-GFP reporter, TGF-b stimulated, GFP fluorescence, 18 h; AID 720536, 2013; Potency, µM (top dose mostly 46.1 µM), for the others: top-dose activity, negative = inhibition, most hits filed as inhibitors; shares compounds with TGFb SMAD3 inh; 1,600 compounds, 41% hits; further: potency means the concentration at half of the fitted maximal effect; nearly all actives have a fitted effect of over 65% in size
TGFb COP inh = qHTS for Inhibitors of TGF-b: Hit Validation in HepG2 Cells using COP promoter; shares compounds with TGFb SMAD3 inh; HepG2 COP-GFP TGF-b reporter, GFP fluorescence, 18 h; cells stimulated by added recombinant TGF-beta; Potency, µM (series often up to 46.1 µM), without a hit: at the highest dose activity, negative = inhibition, hits mostly inhibitors; 1,600 compounds, 3% hits; further: potency means the concentration at half of the fitted maximal effect; nearly all actives have a fitted effect of over 70% in size
* hit, by the source's call; i = inactive; ? = inconclusive; . = not tested or not shown. Unless noted, the call rests on the fitted dose curve; in most records, active means well fitted curve in the direction sought with a large enough effect; inconclusive means small, poorly fitted or top-dose-only effect, or another doubt; inactive means no such curve, though single readings can be large; an effect the other way counts as inactive or inconclusive.

SMILES	DRD3 antagonist	D3 ag	TGFb SMAD3 inh	S2 tox	HepG2 tox-1	ATXN2 expr inh	TGFb CAGA inh	HepG2 tox-2	TGFb CCL64 inh	TGFb COP inh
Cc1cccc(C)c1N(CC(=O)Nc1cc(Cl)ccc1Oc1ccccc1)S(C)(=O)=O	-53.8*	-0.2	?	i	13.5%	-9.6%	?	-16.8%	-24.5%	1.3%
CC(Nc1ccccc1CO)C(=O)Nc1cccc(Cl)c1Cl (configuration not stated)	3.4	4.7	3.98µM*	i	-32.0%	?	5.17µM*	2.06µM*	-20.3%	-14.8%
C=CCn1c(CSCc2ccc(Cl)cc2)nnc1SCC(=O)NCc1ccccc1	15.6	1.0	8.91µM*	?	-39.5%	11.9%	?	-8.7%	-33.8%	4.6%
O=C(Cn1cc(S(=O)(=O)Cc2ccccc2F)c2ccccc21)Nc1ccc(F)c(Cl)c1	.	4.2	?	.	-61.6%	.	.	.	.	.
Cc1sc2c(c1C)c(=O)n(-c1cccc(C(F)(F)F)c1)c(=O)n2Cc1ccc(F)cc1	.	-6.1	11.5%	i	1.4%	-4.9%	.	.	.	.
Cc1cc(Cl)ccc1N=c1ssnc1Cl	?	3.1	7.94µM*	i	-23.0%	-21.3%	23.1µM*	?	?	4.2%
O=C(CNc1ccc(Cl)c(C(F)(F)F)c1)N1CCN(S(=O)(=O)c2ccccc2)CC1	39.9	-1.2	12.6µM*	i	-8.4%	-5.6%	11.6µM*	-2.7%	-25.1%	-10.1%
CC1CN(CC(=O)NCCC2COc3ccccc3O2)Cc2cc(Cl)ccc2O1 (configuration not stated)	.	.	.	i	.	.	.	.	.	.
COCCCNC(=O)c1sc2nc3n(c(=O)c2c1C)CCC3	.	-3.8	4.5%	.	-2.1%	.	.	.	.	.
CC(C)[C@H](NC(=O)c1ccccc1)C(=O)OCC(=O)NCC1CCCO1 (some centres not stated)	21.7	2.6	-19.2%	i	-7.4%	2.2%	.	.	.	.
CCS(=O)(=O)NCc1c(C)ncc2c1CCN(C(=O)c1ccc(F)cc1)C2	.	.	.	i	.	.	.	.	.	.
Cc1cc(C)c2cc(C(=O)N3CCC(C(=O)c4ccc(F)cc4)CC3)[nH]c2c1	12.7	-8.2	11.2µM*	i	-5.8%	-26.1%	9.2µM*	-23.8%	?	13.7%
CCOC(=O)c1c(C)[nH]c(C(=O)N/N=C/c2ccc(Br)cc2)c1C	-9.5	-2.9	1.41µM*	?	0.5%	-34.1%	0.92µM*	-9.2%	?	-17.6%
